PubChem BioAssay (NCI)
Compounds without any hit were thinned out: in the full panel of roughly 83,000, 20% have a hit.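 Treatment: one concentration, 48 hours, 96-well format. Scoring: percent growth, with anything below 10 considered active.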 Values without a mark were called inactive. Calls of active or inactive are those of the source.

Legend:
Test in all cases: NCI-60 one-dose screen, 48 h (100 = growth as untreated, 0 = no growth, -100 = all killed)
Details in all cases: 10 µM unless noted
NCI-H23 lung = system: NCI-H23 lung
NCI-H226 lung = system: NCI-H226 lung
NCI-H322M lung = system: NCI-H322M lung
HOP-62 NSCLC = system: HOP-62 NSCLC
HOP-92 NSCLC = system: HOP-92 NSCLC
NCI-H522 lung = system: NCI-H522 lung
A549/ATCC NSCLC = system: A549/ATCC NSCLC
786-0 renal = system: 786-0 renal
COLO 205 colon = system: COLO 205 colon
DU-145 prostate = system: DU-145 prostate
K-562 leukemia = system: K-562 leukemia
MALME-3M melanoma = system: MALME-3M melanoma
MDA-MB-231 breast = system: MDA-MB-231 breast
RXF 393 renal = system: RXF 393 renal
SF-268 CNS = system: SF-268 CNS
SF-295 CNS = system: SF-295 CNS
SF-539 CNS = system: SF-539 CNS
UACC-257 melanoma = system: UACC-257 melanoma
M14 melanoma = system: M14 melanoma
NCI-H460 lung = system: NCI-H460 lung

Row | SMILES | growth (NCI-H23 lung) | growth (NCI-H226 lung) [%] | growth (NCI-H322M lung) | growth (HOP-62 NSCLC) | growth (HOP-92 NSCLC) [%] | growth (NCI-H522 lung) | growth (A549/ATCC NSCLC) | growth (786-0 renal) | growth (COLO 205 colon) | growth (DU-145 prostate) | growth (K-562 leukemia) | growth (MALME-3M melanoma) | growth (MDA-MB-231 breast) | growth (RXF 393 renal) | growth (SF-268 CNS) | growth (SF-295 CNS) | growth (SF-539 CNS) | growth (UACC-257 melanoma) [%] | growth (M14 melanoma) | growth (NCI-H460 lung)
1 | COc1cccc(/C=C/C(=O)c2cc3c(N)c(C(=O)Nc4ccccc4)sc3nc2C)c1 | 49.6% | 55.3 | 67.9% | 13.6% | 64.4 | 7.06% (active) | 34.3% | -38.2% (active) | 67.6% | 12% | 13.3% | 68.6% | 17.1% | -74.6% (active) | 18.2% | 44.8% | -16% (active) | 71.8 | 29.9% | –
2 | COCCNC(=O)c1ccc(-c2nc3ccc4[nH]ncc4c3c3c2CCCC3)cc1 | 43.5% | 50.7 | 29.1% | 40.1% | 56.8 | 30.6% | 30.4% | 31.7% | 27.7% | 41.3% | 24.9% | 30.5% | 50.4% | 11.8% | 32.4% | 32.5% | 12.2% | 71.2 | 35.1% | –
3 | CC1=C(C(=O)OC(C)C)C(c2ccc3c(c2)OCO3)NC(=S)N1 (centres undefined) | 99.2% | 84.1 | 108% | 119% | – | – | 104% | 104% | 123% | 109% | 107% | 95.9% | 101% | 106% | 103% | 95.8% | 98.9% | 100 | 99% | 110%
4 | Cc1ccc(-c2nc(N3CCNCC3)c3oc(-c4ccccc4)nc3n2)cc1 | 35.3% | 110 | -78.5% (active) | -6.18% (active) | – | – | 3.88% (active) | -87.8% (active) | -91.1% (active) | -93.1% (active) | -73.3% (active) | -29.5% (active) | -79.2% (active) | -74.1% (active) | 7.93% (active) | -23.2% (active) | -91% (active) | 91.2 | -92.3% (active) | -72.5% (active)
5 | CCC(C)N(c1ccc(Cl)cc1)c1nc(-c2ccc(Br)cc2)cs1 (centres undefined) | 88.6% | 93.1 | 91.4% | 90.9% | 94.4 | 89.2% | 95.6% | 96% | 112% | 108% | 92.4% | 97.5% | 88.6% | 121% | 97.1% | 105% | 101% | 103 | 95.6% | –
6 | N#Cc1nc(-c2ccccc2)oc1S(=O)(=O)N1CCOCC1 | 89.9% | 102 | 100% | 97.9% | 108 | -55.5% (active) | 94.5% | 88% | 0.0605% (active) | 103% | 5.21% (active) | 39.6% | 98.3% | 91% | 108% | 98.5% | 101% | 92.8 | 61.7% | –
7 | O=C(NNc1nccc(Nc2ccc(S(=O)(=O)Nc3ccncc3)cc2)n1)c1ccccc1 | 5.18% (active) | 108 | 96.9% | 89.2% | – | – | 96.8% | 93.8% | 122% | 105% | 107% | 103% | 90.9% | 109% | 95.3% | 104% | 115% | 107 | 91.9% | 119%
8 | O=Nc1c(-c2c(O)[nH]c3ncccc23)[nH]c2ccccc12 | 69.7% | 78.6 | 30.7% | 45.9% | 54 | 47.6% | 46.6% | 43.3% | 108% | 62.2% | 53.3% | 91% | 78.6% | 29.4% | 66.2% | 94.9% | 50.3% | 92.6 | 56.4% | –
